# Screening data: PubChem, several laboratories
# Pyk2 oligo antag: blocks oligomerization of human Pyk2 in cells; Q14289; Q293 cells, Pyk2 FERM NanoBiT luminescence; hits give low values; z-score (the deposit names both 25 µM and 10 µM); 0.83% of 99,000 active; AID 1347419;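 active means Z-score of -3 or lower, scaled per plate to the spread of control and sample wells; inactive means z-score above -3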;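 further: negative z-score means lost luminescence so less FERM oligomerization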
# Mac1 fbg enh: CD11b/CD18-fibrinogen binding enhancement. K562 CD11b/CD18 adhesion to fibrinogen, ATPlite luminescence. activation, % at 10 µM. AID 1499. P05107+P11215. 0.07% of 93,000 active;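 active means 10 µM primary screen giving 50% or more activity, confirmed by 40% or more on retest at that dose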
# Target sequence (P05107 whole entry, looked up, other chains not shown): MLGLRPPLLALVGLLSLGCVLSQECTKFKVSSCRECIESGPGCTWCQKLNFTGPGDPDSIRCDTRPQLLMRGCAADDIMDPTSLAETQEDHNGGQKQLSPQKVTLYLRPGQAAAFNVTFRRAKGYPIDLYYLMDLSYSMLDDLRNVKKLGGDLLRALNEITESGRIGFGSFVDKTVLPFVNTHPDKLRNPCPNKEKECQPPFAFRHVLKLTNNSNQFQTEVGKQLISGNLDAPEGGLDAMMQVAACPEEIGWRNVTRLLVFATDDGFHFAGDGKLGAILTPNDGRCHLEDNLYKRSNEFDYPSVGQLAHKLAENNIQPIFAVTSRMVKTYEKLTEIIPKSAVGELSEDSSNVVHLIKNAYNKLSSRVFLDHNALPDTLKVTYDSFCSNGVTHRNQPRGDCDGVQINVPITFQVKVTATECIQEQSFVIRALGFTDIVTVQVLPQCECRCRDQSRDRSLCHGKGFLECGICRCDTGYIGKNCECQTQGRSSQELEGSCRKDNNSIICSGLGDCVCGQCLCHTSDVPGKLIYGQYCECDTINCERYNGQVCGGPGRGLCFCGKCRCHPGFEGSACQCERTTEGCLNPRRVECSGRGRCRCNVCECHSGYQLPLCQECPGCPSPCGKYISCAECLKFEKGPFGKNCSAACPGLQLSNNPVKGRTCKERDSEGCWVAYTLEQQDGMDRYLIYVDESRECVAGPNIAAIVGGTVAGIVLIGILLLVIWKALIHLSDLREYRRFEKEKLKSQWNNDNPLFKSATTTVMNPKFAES
# CD11b adhes inh: CD11b/CD18-fibrinogen binding inhibition; P05107+P11215; K562 CD11b/CD18 adhesion to fibrinogen, ATPlite luminescence; Mn2+ added to activate the integrin; inhibition, % at 10 µM; 0.54% of 93,000 active; AID 1497;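 active means primary inhibition of 50% or more at 10 µM, then 40% or more on retest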
# MRP resist rev: MRP-mediated drug resistance reversal | H69AR cells + 2 uM doxorubicin, CellTiter-Glo, 72 h | differential viability (reversal), % at 10 µM | 0.04% of 85,000 active | AID 602;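 active means viability drop by adding the cancer drug above about 55%, with treated viability meeting a 40% cutoff, limit read from the data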;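 further: viability without doxorubicin minus viability with 2 µM doxorubicin for each compound; larger differential means the compound sensitizes cells more to doxorubicin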
# MRP1 act: activators of MRP-1 | 0.61% of 140,000 active | H69AR cells + doxorubicin, viability rescue, CellTiter-Glo | viability increase, % at 10 µM;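 active means viability gain under doxorubicin at or above a set limit, the compound median plus 3 SD, cut at about 4.7% in these data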;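 further: MRP-1 overexpressing cells given doxorubicin 25 µM after compound pretreatment; 18-22 h compound pretreatment then 72 h with doxorubicin before readout; 0% = doxorubicin-only wells and 100% = vehicle-treated cells without doxorubicin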
# Cav32 inh: inhibitors of human Cav3.2 T-type calcium channel | O95180 | Cav3.2-expressing cells, Fluo-4 calcium fluorescence FDSS; hits give low values | B-score at 10 µM | 4% of 100,000 active;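 active means single-dose well whose peak fluorescence ratio is a statistical outlier from its plate by either plate-standardised score or position-corrected B-score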
# Active calls of the source: *; . = no result shown. Most compounds without a hit are left out; they make up all but 4.1% or so of the library.
SMILES,Pyk2 oligo antag,Mac1 fbg enh,CD11b adhes inh,MRP resist rev,MRP1 act,Cav32 inh
O=C(NNC(=O)c1cccc(S(=O)(=O)N2CCN(c3ccccc3)CC2)c1)c1ccc(Cl)cc1,.,52,11,.,10*,.
COC(=O)Nc1nnc(Cc2ccccc2)s1,-0.22,-1,-8,-5,-1,-3
Brc1ccc(C2C3=C(Nc4ncnn42)c2ccccc2OC3c2ccncc2)cc1 (stereo unspecified),-3.8*,-3,-2,24,-5,-4.9*
COc1ccc(/C=N/NC(=O)c2ccoc2C)cc1OC,.,.,.,.,1,.
Cc1ccc(C)c(Nc2c([N+](=O)[O-])cc(C(=O)N3CC(=O)Nc4ccccc43)cc2[N+](=O)[O-])c1,-3*,5,-6,.,-5,-3.2
CCOc1ccccc1C(=O)NC1CCN(Cc2nnnn2C2CCCC2)CC1,0,70,4,-1,1,1.7
Cc1ccc(S(=O)(=O)Nc2cc(C(=O)Nc3cc(C)cc(C)c3)ccc2Cl)cc1,-0.38,-2,42,.,-2,-5.3*
Cn1c(Cc2ccccc2)nnc1SCCC(=O)Nc1ccccc1,0.05,-3,1,16,-3,0.35
Cc1ccccc1NC(=O)CCN1CCCCCC1,1.1,.,.,-19,.,0.16
Cc1oc2c(O)c(O)ccc2c(=O)c1-c1ccccc1,.,.,.,.,.,0.94
CC(C)(C)C(=O)Cn1c(=N)n(Cc2ccccc2)c2ccccc21,0.09,.,.,-39,-5,-4.1
O=C(Nc1ccncc1)C1COc2ccccc2O1 (stereo unspecified),0.53,-2,-6,5,0,-0.033
CNC(=S)Nc1ccc(C23CC4CC(CC(C4)C2)C3)cc1,.,3,8,.,5.2*,.
CCN(CCNC(=O)C1CCN(Cc2nc(-c3cccc(Cl)c3)oc2C)CC1)c1ccccc1,0.32,-2,36,-10,-3,-6.9*
N#Cc1c(NC(=O)CSc2nnc(-c3ccccc3O)n2-c2ccccc2)sc2c1CCCC2,-0.46,16,5,-15,-2,-4.8*
CCC(=O)N1CCN(c2ccc(NC(=O)c3cc4ccccc4o3)cc2Cl)CC1,-3.1*,-1,17,-8,-4,.
O=C(Nc1nc(-c2ccccc2)cs1)C1CCCN(S(=O)(=O)c2cccc([N+](=O)[O-])c2)C1 (stereo unspecified),-0.36,-2,3,.,0,-6.1*
CCOC(=O)C1=NN(C(=O)c2ccc(C)cc2)C(O)(c2ccc(Cl)cc2)C1 (stereo unspecified),-0.07,1,4,.,-1,-6.3*
CC1(c2nnc(-c3ccccc3)o2)CC(c2c(Cl)cccc2Cl)=NO1 (stereo unspecified),.,.,.,.,.,0.18
CCOc1cc(C2C(C#N)=C(N)OC(C)=C2C(C)=O)c(Br)c(Br)c1OC(C)C (stereo unspecified),-1.6,.,.,-3,-7,-5.3*
CC(C)C(=O)NC(=S)N(Cc1ccccc1)Cc1ccccc1,.,.,.,.,-3,.
CCOC(=O)c1[nH]c2cc(OC)c(OC)cc2c1NC(=O)CN1CCN(c2ccc(OC)cc2)C(C)C1 (stereo unspecified),.,-3,2,-10,-5,-5.4*
CCOC(=O)c1c(C2COc3ccccc3O2)csc1NC(=O)c1ccco1 (stereo unspecified),0.16,-3,.,-17,-2,-1.2
CCSc1ncc(Cl)c(C(=O)N(Cc2ccc(N(C)C)cc2)C2CCS(=O)(=O)C2)n1 (stereo unspecified),0.31,2,-14,.,-2,3.5*
COCCCNC(=O)C(C#N)c1nc2ccccc2nc1N1CCCC1 (stereo unspecified),-0.06,.,.,0,-3,-5.6*
SMILES,Pyk2 oligo antag,Mac1 fbg enh,CD11b adhes inh,MRP resist rev,MRP1 act,Cav32 inh
O=C(/C=C/c1ccc2c(c1)OCO2)NCCSCc1cccc(Cl)c1,.,.,.,.,-3,.
CCOC(=O)C1=C(c2ccccc2)NC(=S)NC1c1cc([N+](=O)[O-])ccc1OC (stereo unspecified),-4*,1,0,.,-5,-0.5
COC(=O)c1ccccc1OCCCOc1ccc(C=O)cc1OC,1.4,.,.,.,-3,-0.024
NS(=O)(=O)c1ccc(CCNC(=O)CSc2nc3ccsc3c(=O)n2CC(=O)O)cc1,.,0,-8,.,0,.
CC(=O)Nc1ccc(NC2=Nc3ccccc3N3C2=Nc2c(c(C)nn2-c2ccccc2)C3c2ccccc2)cc1 (stereo unspecified),-2.6,.,.,-12,5,-1.3
c1ccc(Cc2nnc(-c3ccccc3)o2)cc1,-1.4,-1,10,13,0,-5.5*
O=C(O)CCCNS(=O)(=O)c1cccs1,-0.1,3,5,13,1,-0.22
Cc1ccc(N2C(N)=NC(N)=NC2(C)C)c(C)c1,0.25,3,0,7,-2,-0.22
Cc1noc(C)c1S(=O)(=O)N1CCC(C(=O)N2CCC(N3CCCCC3)CC2)CC1,.,-4,48,12,-1,.
CCCN(c1nc(C)cc(OC)n1)S(=O)(=O)c1ccccc1,-0.86,10,26,13,-2,-4.7*
Cc1ccc(N=Nc2c(N)nn3c(C)cc(C)nc23)cc1,.,.,.,.,1,.
O=C(NCCc1c[nH]c2ccccc12)C(=O)NCC1OCCCN1S(=O)(=O)c1ccccc1 (stereo unspecified),.,.,.,.,0,.
COc1ccc(C2(CNC(C)=O)CCCC2)cc1OC,-0.34,-2,14,7,-2,0.6
COC(=O)c1cc(=O)n(Cc2ccc(OC)c(OC)c2)c(=Nc2ccc(F)cc2)s1,.,7,11,0,-6,-0.96
COc1cccc(NC2c3ccccc3C(=O)N2Cc2ccco2)c1 (stereo unspecified),.,-1,-11,-16,-4,-2.4
Cc1ccc(OCC(=O)N2CCN(S(=O)(=O)c3ccccc3)CC2)c([N+](=O)[O-])n1,.,.,.,.,-1,.
CCCCn1nc(NC(=O)c2cccs2)c2cc3ccccc3nc21,-3.1*,-5,7,-2,0,-4*
COc1ccc(-c2nnc(SCC(=O)N(Cc3ccccc3)C(C)(C)C)o2)cc1OC,-2.3,-7,13,-2,-1,-7.1*
O=C(NNC(=O)C1CC(c2cccnc2)=NO1)Nc1cccc(F)c1 (stereo unspecified),-0.18,0,-7,.,-2,.
CCOC(=O)CSc1nc(NCc2ccco2)c2ccccc2n1,-0.26,-2,-2,-7,-4,0.31
O=C(Nc1ccc2c(c1)N(Cc1ccccc1)C(=O)c1ccccc1S2)NC1CC1,-3.1*,8,18,10,-2,-0.77
O=C(NC(=S)NCc1ccccc1)c1ccccc1F,-0.42,-2,-1,.,-3,-0.69
Cc1oc(-c2ccc(Cl)cc2)nc1CN1CCC(C(=O)NCCCN2CCOCC2)CC1,-0.01,0,20,13,-2,0.74
O=C(NCCSCc1c(F)cccc1Cl)c1ccco1,1.4,-3,-5,-3,-1,-0.37
COCCCn1c(SCC(=O)NC2CCCCC2)nnc1-c1ccncc1,-0.39,0,-8,-20,0,0.34
COc1cc(CNc2ccccc2Oc2cc(=O)n(C)c(=O)n2C)cc(OC)c1OC,0.36,0,12,3,-5,-0.55
Cc1ccc(/C=C(/C#N)c2nc(CCN3C(=O)c4ccccc4C3=O)cs2)cc1,-3.2*,.,.,.,-2,-0.086
CCOc1ccc2nc(NC(=O)CN3CCC(n4nnc5cc(F)ccc54)CC3)sc2c1,-3.3*,1,57,-17,-6,-2.7
COc1ccccc1/C=N/n1c(C)nnc1-n1nc(C)cc1C,0.28,-5,-15,13,0,-0.03
C/C(=N/OC(=O)c1c(F)cccc1F)c1nccs1,1.2,-5,-54,.,-1,-4.7*
